PubChem BioAssay (NCI)
This is part of a sample that, as a whole, favours compounds with a hit. Of some 79,000 tested, about 15% had one in any assay. Calls of active or inactive are those of the source. Rule as the data show it: active = growth inhibition above about 70%; inactive = the rest.

Assays:
[1] = NCI Yeast Anticancer Drug Screen. Data for the mec2-1 strain (AID 157); details: S. cerevisiae mec2-1 strain, at 50.0 µM, stronger effect = higher value
Summary of the method: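 Vehicle-treated cultures served as reference for growth inhibition of compound-exposed mec2-1 yeast.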

[2] = NCI Yeast Anticancer Drug Screen. Data for the sgs1 mgt1 strain (AID 161);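 also: 0% = growth of cultures given vehicle only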; details: S. cerevisiae sgs1 mgt1 strain, at 50.0 µM, stronger effect = higher value
Summary of the method: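 Mutant yeast exposed to compound; growth scored against vehicle-only wells.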

[3] = NCI Yeast Anticancer Drug Screen. Data for the cln2 rad14 strain (AID 165);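 also: 0% = growth equal to vehicle treated cultures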; details: S. cerevisiae cln2 rad14 strain, at 50.0 µM, stronger effect = higher value
Summary of the method: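 Each compound was tested on cln2 rad14 yeast. Inhibition of growth was calculated against vehicle-exposed controls.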

[4] = NCI Yeast Anticancer Drug Screen. Data for the bub3 strain (AID 167); details: S. cerevisiae bub3 mutant strain, at 50.0 µM, stronger effect = higher value
Summary of the method: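 In this screen, a yeast mutant lacking normal mitotic checkpoint function is challenged with compound. Relative growth versus vehicle gives the inhibition value.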

[5] = NCI Yeast Anticancer Drug Screen. Data for the mlh1 rad18 strain (AID 175); details: S. cerevisiae mlh1 rad18 strain growth inhibition; at 50.0 µM; stronger effect = higher value
Summary of the method: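 Vehicle-treated cultures served as the reference for growth inhibition in a yeast strain carrying DNA damage repair alterations exposed to each compound.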

Structure (SMILES) | growth inhibition [1] | growth inhibition [2] | growth inhibition [3] | growth inhibition [4] | growth inhibition [5]
O=C(N=Nc1c(O)[nH]c2ccccc12)C(=O)N=Nc1c(O)[nH]c2ccccc12 | 8.35% (inactive) |  |  |  | 
C(=C/c1ccc(/C=C/C=C\c2ccccc2)cc1)/C=C/c1ccccc1 | -2.25% (inactive) | 13.8% (inactive) | -50.6% (inactive) | -2.1% (inactive) | -12.2% (inactive)
N#CCc1cn(-c2ccccc2)nn1 | 8.3% (inactive) | -9.5% (inactive) | 5.45% (inactive) | 0.45% (inactive) | -25.2% (inactive)
CCOc1cc(/C=C2/C=C(c3ccc(OC)cc3)OC2=O)ccc1O | 0.5% (inactive) | 4.5% (inactive) | -19.1% (inactive) | 2.75% (inactive) | -0.7% (inactive)
Cc1nc2ccc(S(=O)(=O)Nc3ccccc3Cl)cc2c(=O)n1NC(=O)CNc1ccccc1Cl | 0.2% (inactive) | 13.4% (inactive) | 6.95% (inactive) | 21.8% (inactive) | 21.3% (inactive)
CC1CCCCN1S(=O)(=O)N(C)C (stereo not given) | 27.1% (inactive) | -4.95% (inactive) | -6.1% (inactive) | 9.55% (inactive) | 6.15% (inactive)
O=P(O)(O)c1ccc(-c2ccc(P(=O)(O)O)cc2)cc1 | 2.85% (inactive) | 12.8% (inactive) | -32.2% (inactive) | 2.3% (inactive) | -1.75% (inactive)
CCOC(=O)C(OC(C)=O)(C(=O)OCC)C(O)c1cccnc1 (stereo not given) | -2.25% (inactive) | 16.3% (inactive) | -37.5% (inactive) | 8% (inactive) | -1.05% (inactive)
CCC(CC)=C(c1ccc(C)cc1)c1ccc(C)cc1 | -12.7% (inactive) | -1.9% (inactive) | -52.8% (inactive) | 4.7% (inactive) | -12.4% (inactive)
Cn1ccc2c3ccsc3ccc21 | 6.35% (inactive) | 4.55% (inactive) | -5.5% (inactive) | 4.3% (inactive) | 1.05% (inactive)
CN(C)c1ccc(/C=N/NC(=O)c2cnc3ccccc3c2)cc1 | -4.95% (inactive) | -11.3% (inactive) | -0.4% (inactive) | 8.1% (inactive) | 17.4% (inactive)
CCC(O)(Cc1ccccc1)C(C(=O)O)c1ccccc1 (stereo not given) | -31.1% (inactive) | 4.6% (inactive) | 4.9% (inactive) | -28.1% (inactive) | -26% (inactive)
CC(Cc1ccco1)C(=O)O (stereo not given) | 15.4% (inactive) | -0.3% (inactive) | -14% (inactive) | 1.9% (inactive) | -11.2% (inactive)
O=C(NNCCO)C(O)C(O)C(O)C(O)CO (stereo not given) | 7.15% (inactive) | 2.95% (inactive) | 5.25% (inactive) | -4.7% (inactive) | 13.2% (inactive)
Cc1[nH]nc2c1NC(=O)OC(C)C2 (stereo not given) | -2.9% (inactive) | 0.9% (inactive) | -9.85% (inactive) | -2.85% (inactive) | 2.9% (inactive)
Cn1cnc(CC(=O)O)c1 | -6.6% (inactive) | -12.5% (inactive) | 5.25% (inactive) | 11% (inactive) | -0.05% (inactive)
NCCCc1ccc2oc3ccccc3c2c1 | -14.2% (inactive) | 13.9% (inactive) | 15.5% (inactive) | -22.3% (inactive) | 24.4% (inactive)
O=C(c1ccccc1)c1cc(Cl)ccc1NCn1nnc2ccccc21 | -22.1% (inactive) | -40.8% (inactive) | -21.8% (inactive) | -49.5% (inactive) | -30.1% (inactive)
CC1(C)COC(C23C4C5C2C2C3C4C52I)=N1 (stereo not given) | 12.4% (inactive) | 11.2% (inactive) | 18.2% (inactive) | 26.6% (inactive) | 16.6% (inactive)
COC(=O)CCOc1ccc(C)cc1 | 12.9% (inactive) | 6.6% (inactive) | 10.3% (inactive) | -5.85% (inactive) | -21.9% (inactive)
CC(=O)CC(=O)NC1CCCC1 | -38.6% (inactive) | -33% (inactive) | -3.5% (inactive) | -50% (inactive) | -13.9% (inactive)

Structure (SMILES) | growth inhibition [1] | growth inhibition [2] | growth inhibition [3] | growth inhibition [4] | growth inhibition [5]
OC[C@@H]1C2CCC([C@@H]1CO)C2(Cc1ccccc1)Cc1ccccc1 | 26.9% (inactive) | 9.45% (inactive) | -73% (inactive) | 4.95% (inactive) | -11.2% (inactive)
CNc1ncnc2nc[nH]c12 | -6.85% (inactive) | 2.9% (inactive) | -3.15% (inactive) | -8.5% (inactive) | 14.9% (inactive)
COc1ccc(NC=O)c(C)c1 | -38.8% (inactive) | -5.35% (inactive) | -10.3% (inactive) | 28.6% (inactive) | -29% (inactive)
Nc1nnc(-c2ccccc2)s1 | 5.95% (inactive) | 2.2% (inactive) | 13.8% (inactive) | 5.85% (inactive) | 5.05% (inactive)
O=C(CI)Nc1ccc(Cl)c(Cl)c1 | 99.3% (active) | 99.8% (active) | 99.6% (active) | 99.8% (active) | 99.7% (active)
CC(C)C1=CC2=C(C(=O)C1=O)C13CCCC(C)(C)C1CC2OC3=O (stereo not given) | -45.1% (inactive) | 23.6% (inactive) | -12.3% (inactive) | -2.6% (inactive) | 85.5% (active)
CSc1cc2c(cc1N)C(=O)c1ccccc1-2 | 2.45% (inactive) | 7.4% (inactive) | -24.1% (inactive) | -13.1% (inactive) | 12.9% (inactive)
C(=N\N=C\c1ccccn1)/c1ccccn1 | -6.95% (inactive) | 5.5% (inactive) | 4.8% (inactive) | -3.7% (inactive) | 26.2% (inactive)
CC1Oc2ccc3ccccc3c2C(C)N1C (stereo not given) | 1.9% (inactive) | -6.45% (inactive) | -4.85% (inactive) | 1.3% (inactive) | 16.9% (inactive)
OCc1ccc(F)cc1 | -14.6% (inactive) | -7.5% (inactive) | 3.25% (inactive) | -10.8% (inactive) | 3.45% (inactive)
Clc1nncc(SCc2ccccc2)c1SCc1ccccc1 | 11.6% (inactive) | 8.3% (inactive) | -9% (inactive) | 22.5% (inactive) | 8.4% (inactive)
CCOC(=O)c1c(/C=N\Nc2ccccc2)nc2ccccc2c1-c1ccccc1 | 0.6% (inactive) | -2.9% (inactive) | -6.5% (inactive) | -30.8% (inactive) | -7.4% (inactive)
COC(=O)C(CNc1ccc(S(N)(=O)=O)cc1)=[N+]=[N-] | 13.3% (inactive) | 0.95% (inactive) | -12.8% (inactive) | 6.25% (inactive) | 11.2% (inactive)
CCOC1(C)OC2OC(COC(c3ccccc3)(c3ccccc3)c3ccccc3)C(OC(=O)c3ccccc3)C(OC(=O)c3ccccc3)C2O1 (stereo not given) | 14% (inactive) | 4.05% (inactive) | -9.4% (inactive) | -5.9% (inactive) | 29.6% (inactive)
CC(=O)OCC(OC(C)=O)C(OC(C)=O)C(C=NN(C(C)=O)S(=O)(=O)c1ccc(/C=C2\NC(=O)NC2=O)cc1)OC(C)=O (stereo not given) | -30.9% (inactive) | -17.9% (inactive) | 14% (inactive) | -17.8% (inactive) | -7.15% (inactive)
CCC(C(=O)NC(C)c1ccc(-c2ccccc2)cc1)c1ccccc1 (stereo not given) |  | 10% (inactive) | 13.2% (inactive) | 12.5% (inactive) | -4.7% (inactive)
CCC(=O)CC(=O)C(=O)OC | 14.6% (inactive) | -8.45% (inactive) | -15.7% (inactive) | 3.5% (inactive) | 17% (inactive)
Cn1c2ccccc2c2c(-c3ccccc3)cc3c(c21)C(=O)C=CC3=O | -10.6% (inactive) | 3.8% (inactive) | 16.2% (inactive) | -25.9% (inactive) | 7.95% (inactive)
O=C(CC(O)(C(F)(F)F)C(F)(F)F)C(CCCl)C(O)(C(F)(F)F)C(F)(F)F (stereo not given) | 18.9% (inactive) | 41.6% (inactive) | 21.4% (inactive) | 8.05% (inactive) | 38.8% (inactive)
CCCCCCCCCCCCCCCCCC(=O)NCC[N+](C)(C)C | 99.5% (active) | 99.4% (active) | 98.8% (active) | 98.8% (active) | 99.2% (active)
